SW480 rerep – DNA re-replication induction in SW480 cells; SW480 DNA re-replication, Hoechst DNA content imaging, 48 h; Potency, µM (doses to about 46.1 µM), most hits filed as activators; actives 1.8% (n = 340,000); AID 624297; further: nearly all actives have a fitted effect of over 55% in size
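Readout is total intensity of Hoechst-stained nuclei, excited at 405 nm and collected at 500-530 nm. Compound treatment lasted 48 hr at 37 C in 5% CO2 before staining.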
KCNH2 3.1 block – blocks the human KCNH2 3.1 channel isoform | U2OS KCNH2 3.1, thallium flux FluxOr; active compounds read low | activity change, % (tested at about 1.8 µM) | actives 0.95% (n = 340,000);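 active means maximum activity change below -70%; inconclusive means maximum activity change from -70% to -50%; inactive means maximum activity change above -50%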;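 further: thallium influx rate constant from kinetic fluorescence after stimulation buffer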
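Kinetic fluorescence (2 min after stimulation buffer) measures Tl+ influx through KCNH2 3.1 expressed by viral transduction in U2OS cells; the rate constant is normalized against DMSO controls serving as positive and negative references.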
KCNH2 WT inh – inhibitors of human wildtype KCNH2 potassium channel | Q12809 | U2OS, BacMam KCNH2, thallium flux FluxOr; active compounds read low | activity change, % at 1.84 µM | actives 0.37% (n = 340,000) | AID 720551;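 active means maximum activity change below -70%; inconclusive means maximum activity change between -70% and -50%; inactive means maximum activity change above -50%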
Target sequence (Q12809 whole entry, looked up): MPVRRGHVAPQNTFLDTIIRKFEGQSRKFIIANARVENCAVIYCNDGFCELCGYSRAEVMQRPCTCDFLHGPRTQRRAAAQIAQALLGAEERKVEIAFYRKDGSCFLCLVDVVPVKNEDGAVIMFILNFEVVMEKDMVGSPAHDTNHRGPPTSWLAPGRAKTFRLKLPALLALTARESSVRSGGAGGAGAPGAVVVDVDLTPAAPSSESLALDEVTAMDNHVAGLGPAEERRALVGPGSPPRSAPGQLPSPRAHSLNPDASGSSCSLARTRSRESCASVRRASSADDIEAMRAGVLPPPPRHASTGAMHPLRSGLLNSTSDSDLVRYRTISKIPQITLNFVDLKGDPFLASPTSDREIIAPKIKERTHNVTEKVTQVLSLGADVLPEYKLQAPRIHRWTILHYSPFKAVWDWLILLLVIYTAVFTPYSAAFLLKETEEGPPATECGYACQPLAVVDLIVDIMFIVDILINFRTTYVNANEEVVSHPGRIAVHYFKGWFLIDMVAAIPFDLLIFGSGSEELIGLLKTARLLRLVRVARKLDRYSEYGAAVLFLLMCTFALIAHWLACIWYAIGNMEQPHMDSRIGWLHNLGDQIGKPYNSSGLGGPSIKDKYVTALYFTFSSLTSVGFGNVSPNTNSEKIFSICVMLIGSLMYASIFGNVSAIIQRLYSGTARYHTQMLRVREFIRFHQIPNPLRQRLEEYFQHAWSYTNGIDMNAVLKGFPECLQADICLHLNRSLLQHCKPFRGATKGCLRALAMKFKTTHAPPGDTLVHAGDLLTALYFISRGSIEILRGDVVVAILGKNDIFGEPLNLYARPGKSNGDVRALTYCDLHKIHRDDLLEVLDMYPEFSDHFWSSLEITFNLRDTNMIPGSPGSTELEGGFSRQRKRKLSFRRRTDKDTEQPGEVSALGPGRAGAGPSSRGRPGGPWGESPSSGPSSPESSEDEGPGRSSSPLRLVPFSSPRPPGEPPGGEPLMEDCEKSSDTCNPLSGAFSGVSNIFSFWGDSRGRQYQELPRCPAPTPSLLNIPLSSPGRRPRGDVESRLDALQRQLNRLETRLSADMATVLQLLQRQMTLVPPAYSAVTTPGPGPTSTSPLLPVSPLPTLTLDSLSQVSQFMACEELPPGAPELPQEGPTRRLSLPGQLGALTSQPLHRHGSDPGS
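U2OS cells transduced with wild-type KCNH2 virus are loaded with FluxOr dye for 45 min, and thallium flux is measured in kinetic reads before and after stimulation buffer. Rate constants are normalized to DMSO controls.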
KB-3-1 cytotox – KB-3-1 parental cell cytotoxicity; KB-3-1 viability, CellTiter-Glo ATP luminescence, 72 h; Potency, µM (series often up to 46.1 µM), most hits filed as cytotoxic; actives 1.4% (n = 400,000); further: nearly all actives have a fitted effect of over 60% in size
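Parental KB-3-1 viability, qHTS format: 72 h compound exposure, 37 °C; CellTiter-Glo; media-only wells and DMSO plates as controls; concentration-effect fits on corrected data.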
KB-V1 cytotox – KB-V1 MDR subline cytotoxicity; Potency, µM (highest dose often 46.1 µM), most hits filed as cytotoxic; actives 3.4% (n = 400,000); KB-V1 MDR cells viability, CellTiter-Glo, 72 h; further: nearly all actives have a fitted effect of over 60% in size
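Drug-selected KB-V1 cells, grown in DMEM lacking phenol red with 10% FBS, receive compound titrations; after three days at 37 degrees C, surviving cell ATP is quantified by CellTiter-Glo luminescence and responses normalized and curve-fitted.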
MCF10A rereplic – induces DNA re-replication in MCF 10a normal breast cells. Potency, µM (highest dose often 46.1 µM), hits mostly activators. AID 624296. actives 2.9% (n = 350,000). MCF 10A DNA re-replication, Hoechst nuclear intensity, 48 h; further: nearly all actives have a fitted effect of over 50% in size
A number is an active result; 0 = inactive; ? = inconclusive; - = not tested or not shown; ! = repeats disagree. Shown are actives, neighbours in structure and some others; about 7.6% of the full set was active somewhere. Unless noted, the call rests on the fitted dose curve; in most records, active means well fitted curve in the direction sought with a large enough effect; inconclusive means small, poorly fitted or top-dose-only effect, or another doubt; inactive means no such curve, though single readings can be large; an effect the other way counts as inactive or inconclusive.

SMILES	SW480 rerep	KCNH2 3.1 block	KCNH2 WT inh	KB-3-1 cytotox	KB-V1 cytotox	MCF10A rereplic
COc1ccccc1OCc1cc(C(=O)NCc2ccc(N3CCCC3=O)cc2)no1	0	0	0	0	0	0
O=C(N/N=C/c1cccc2ccccc12)c1n[nH]c2c1CCCC2	5.8µM	0	0	4.11µM	2.59µM	?
Cc1cc(C)cc(-n2c(C)cc(/C=N/NC(=O)CSc3ncccn3)c2C)c1	?	0	0	?	?	18µM
COC(=O)C(NNc1ccc(F)cc1)(NC(=O)c1ccccc1)C(F)(F)F (configuration not stated)	0	0	0	0	18.4µM	0
O=S(=O)(NCCSc1nnnn1-c1ccccc1)c1cccs1	0	0	0	0	16µM	0
CCN1C(=O)c2cccc3c(S(=O)(=O)Nc4ccc(O)c(C(=O)O)c4)ccc1c23	0	0	0	0	0	0
O=C(O)COc1ccc(C(=O)c2ccccc2)cc1	0	0	0	0	0	0
CCN1C(=O)/C(=C\c2ccc(-c3ccc([N+](=O)[O-])cc3OC)o2)SC1=Nc1cccc(C(=O)O)c1	0	0	0	0	0	0
CC(C)OC(=O)c1c(-c2ccccc2)c(-c2ccccc2)nn(C)c1=O	-	-	-	0	0	-
CCCCN(C(=O)COC(=O)CSc1cc(C)c2ccccc2n1)c1c(N)n(CCC)c(=O)[nH]c1=O	0	0	0	0	?	0
COc1ccc(OCCN2CCN(S(=O)(=O)c3ccccc3C#N)CC2)cc1	0	0	0	?	?	0
Cc1ccc(S(=O)(=O)N(CC(=O)N=Nc2c(O)[nH]c3ccccc23)c2cccc(C)c2)cc1	?	0	0	21µM	21µM	?
Cc1ccccc1NC(=O)Cn1cnc2c(oc3ccccc32)c1=O	0	0	0	0	18µM	0
COC(=O)c1ccc(C)c(NC(=S)NCc2ccc(Cl)cc2)c1	0	0	0	0	23µM	0
Brc1ccc(C2C3=C(Nc4ncnn42)c2ccccc2OC3c2ccncc2)cc1 (configuration not stated)	?	0	0	?	21µM	?
COc1ccc(-c2sc3ccc(N4CCOCC4)cc3c2C#CC(C)(C)O)cc1	0	-	-	0	0	0
CN(C)/C=C(\C#N)S(=O)(=O)C(C)(C)C	0	0	0	0	0	5.17µM
Oc1cc(Nc2ccccc2)cc2cccnc12	0	-	-	?	?	?
Cc1cc(C(=O)CSc2n[nH]c(N)n2)c(C)n1-c1ccccc1	0	0	0	0	0	?
CCc1cccc(N2C(=O)CSC23C(=O)N(Cc2ccccc2F)c2ccccc23)c1 (configuration not stated)	-	-	-	21µM	15µM	-
Cc1ccccc1N1C(=O)C(Oc2ccc(Cl)cc2)C1CNC(C)(C)C (configuration not stated)	?	0	0	0	5.8µM	0
CCCCn1c(N)c(N(Cc2ccccc2OC)C(=O)C(C)Oc2ccc(F)cc2)c(=O)[nH]c1=O (configuration not stated)	0	0	0	0	0	0
O=C(N/N=C/c1ccc([N+](=O)[O-])o1)c1cn2ccc3ccccc3c2n1	21µM	0	0	0	0	?
O=C(COc1ccccc1)Nc1ccc(S(=O)(=O)N2CCCC2)cc1	0	0	0	0	0	0
Cc1cccc(Cn2cc(S(=O)(=O)c3ccc(Cl)cc3)c(=O)c3cc4c(cc32)OCO4)c1	-	-	-	0	0	-
SMILES	SW480 rerep	KCNH2 3.1 block	KCNH2 WT inh	KB-3-1 cytotox	KB-V1 cytotox	MCF10A rereplic
COc1ccc(-c2cc(C#N)nc(Oc3ccc(Cl)cc3)n2)cc1	0	0	0	0	0	0
C[C@H](CO)N1C[C@H](C)[C@@H](CN(C)S(=O)(=O)c2ccc3c(c2)OCCCO3)OCc2cn(nn2)CCCC1=O	-	0	0	0	0	-
COc1cc(CCCN2C(=S)NC[C@@H]2Cc2ccccc2)cc(OC)c1OC	0	0	0	0	?	?
CCOc1cc(/C=C2/C(=N)N3C=CSC3=NC2=O)ccc1OCCCOc1ccccc1C	?	0	0	0	0	3.3µM
Oc1cc2cc(CCN3CCN(c4nsc5ccccc45)CC3)c(Cl)cc2[nH]1	0	-	-	-	-	0
O=[N+]([O-])c1ccc(O)c(/C=N\N=C2c3ccccc3-c3ccccc32)c1	?	0	0	8.2µM	13µM	?
Cc1nn(C)c(C)c1NS(=O)(=O)c1ccc(N2CCCC2=O)cc1	0	0	0	?	?	?
Cc1cc(Br)cn2c(Cc3ccccc3)c(-c3cccc(Br)c3)nc12	-	-	-	0	?	-
CCOc1ccc(S(=O)(=O)Nc2cc(OC)ccc2OC)cc1	0.411µM	0	0	0.103µM	0.411µM	?
COc1cccc(NC(=O)Nc2ccccc2SC)c1	0	0	0	0	0	0
COc1ccc(NS(=O)(=O)c2ccc(N3CCCC3=O)cc2)cn1	20.6µM	0	0	?	?	10.3µM
Cc1ccc(Cl)cc1N1CCN(C(=O)c2ccc(NS(=O)(=O)c3c(C)noc3C)cc2)CC1	?	0	0	0	0	15µM
CCCCCn1c(=NC(C)=O)c(C#N)cc2c(=O)n3ccccc3nc21	?	0	0	0	0	?
CCOC(=O)c1c(NC(=O)CSc2nnc(C)s2)sc2c1CCC(CC)C2 (configuration not stated)	?	0	0	0	5.8µM	0
COCCn1c(-c2cccc([N+](=O)[O-])c2)nc2c1c(=O)[nH]c(=O)n2Cc1ccccc1	0	0	0	0	?	0
COc1ccccc1S(=O)(=O)N(C)C[C@H]1Oc2ncc(Br)cc2C(=O)N([C@H](C)CO)C[C@H]1C	-	0	?	?	0	-
Cc1nnn(C23CC4CC(CC(CC(=O)Nc5ccc(C)c(Cl)c5)(C4)C2)C3)n1	0	0	0	0	7.3µM	0
CCOC(=O)c1cc2c(ccn2C)n1CC(=O)N(C)C	0	0	0	0	?	0.65µM
C=C(CN(C)C)C(=O)c1ccc(OC2OC(COC(C)=O)C(OC(C)=O)C(OC(C)=O)C2OC(C)=O)cc1 (configuration not stated)	5.8µM	0	0	?	?	?
O=C(NCc1ccco1)c1cc(C(=O)C2CCCCC2)c[nH]1	0	0	0	0	10µM	0
COc1ccc(C2Oc3ccccc3C3=C2C(c2cccs2)n2ncnc2N3)cc1 (configuration not stated)	?	?	0	5.8µM	5.8µM	?
O=C(Nc1cccc([N+](=O)[O-])c1)Nc1ccc2c(c1)CCC2	0	0	0	?	23µM	0
CC(=O)Nc1nc(COc2ccccc2)cs1	0	0	0	0	0	0
COc1ccc(OC)c(C2=NOC(C(=O)NCCN3CCOCC3)C2)c1 (configuration not stated)	0	0	0	0	?	0
CCCCOCCCNC(=O)C[C@@H]1C[C@@]2(C(=O)OCC)CCC=C2N(Cc2ccc3c(c2)OCO3)C1=O	-	-	-	0	?	-

Assay outcomes from PubChem BioAssay.
